From PubChem BioAssay AID624169 (The Scripps Research Institute Molecular Screening Center, 2012)
The whole screen tested about 360,000 compounds, of which about 2,400 (0.67%) were called active.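 How the source made its calls: active means activation above a run cutoff, the mean activation of all tested compounds plus 3 SD (cut at about 14% in these data); inactive means the rest.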 Many of the other results were omitted from the sample, so actives are more common in it than they were.

target: 5-hydroxytryptamine receptor 2A (Mus musculus) (UniProt P35363); test: mouse Htr2a agonists via beta-arrestin recruitment, primary screen, cell-based, luminescence (AID 624169); conditions: CHO-K1 mHTR2A beta-arrestin complementation, at 7.6 µM, hits give high values, percent of 30 µM serotonin response;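 further: 0% = plate median of compound wells and 100% = 30 µM serotonin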
Sequence (P35363 whole entry, looked up): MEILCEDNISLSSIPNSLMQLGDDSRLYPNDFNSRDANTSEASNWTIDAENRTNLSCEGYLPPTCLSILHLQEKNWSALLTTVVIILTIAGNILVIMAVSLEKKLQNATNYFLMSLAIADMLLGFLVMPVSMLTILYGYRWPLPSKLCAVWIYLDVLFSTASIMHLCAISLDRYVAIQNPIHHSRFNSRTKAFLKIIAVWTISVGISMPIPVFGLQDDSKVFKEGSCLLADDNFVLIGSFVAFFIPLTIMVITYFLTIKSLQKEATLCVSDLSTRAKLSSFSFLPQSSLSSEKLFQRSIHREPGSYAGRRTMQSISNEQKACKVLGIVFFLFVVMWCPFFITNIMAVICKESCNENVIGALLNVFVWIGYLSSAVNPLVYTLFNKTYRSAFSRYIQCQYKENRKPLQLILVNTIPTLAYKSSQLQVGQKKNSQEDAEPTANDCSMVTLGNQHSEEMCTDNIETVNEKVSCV

activation, inactive:
O=C(NCCS(=O)(=O)N1CCN(c2ccc(F)cc2)CC1)c1ccc2c(c1)OCO2 5.83%
O=C(NCc1ccccc1Cl)C1CCN(S(=O)(=O)c2cccc3nonc23)CC1 0.64%
CC(C)COC(=O)n1c(=O)oc2ccc(S(=O)(=O)N3CCCCC3)cc21 0.93%
O=C(NCc1ccccc1)c1ccc(CNc2c(N3CCCC3)c(=O)c2=O)cc1 -2.51%
COc1cc(Cl)ccc1OCc1cc(C(=O)N(C)CCc2c(C)n[nH]c2C)no1 -10.7%
CC(C)c1nc(CNC(=O)CC2C(=O)NCCN2Cc2ccoc2)cs1 (centres undefined) 2.97%
CCCOc1ccc(Cl)cc1Nc1nc(NCCO)nc(N2CCCC2)n1 0.98%
CCOc1ccccc1NS(=O)(=O)c1cc2c3c(c1)C(C)C(=O)N3CCC2 (centres undefined) 5.3%
O=C(NNc1cc(Cl)cc(Cl)c1)c1c(F)cccc1Cl 1.49%
CC(=O)N1CCN(C(=O)c2cc(-c3ccc(Cl)s3)nc3ccccc23)CC1 -0.1%
Cc1ccccc1NC(=O)C1CCN(C(=O)NC2CCCCC2)CC1 -2.36%
COc1ccc(S(=O)(=O)NC(C)c2ccccc2)cc1C(=O)N1CCCCC1 (centres undefined) 4.88%
CCc1ccc(CN(C)C(=O)C2CCC(=O)N(Cc3cccc(OC)c3)C2)nc1 (centres undefined) 6.04%
c1cnc(N2CCN(c3ccc4ccccc4n3)CC2)nc1 -1.28%
Cc1cccc(-n2c(Cc3cc(=O)[nH]c(=O)[nH]3)nnc2SCC(=O)Nc2cccc(C(F)(F)F)c2)c1 3.15%
CCc1nc2c(OCCc3cccc(OC)c3)cccn2c1N(C)C(=O)c1ccc(C)cc1 -1.71%
O=C1CCCC(O)=C1C=NCCc1ccccc1 2.15%
O=C(COC(=O)c1ccc(S(=O)(=O)N2CCc3ccccc3C2)cc1)NC(=O)NCc1ccco1 -5.24%
COc1ccc(NC(=O)C(NC(C)=O)C(=O)NCc2ccccc2Cl)cc1 (centres undefined) -1.72%
CN[C@H]1C[C@H]2c3cc(Oc4ccccc4C)ccc3CCN2C(=O)[C@H]1[C@H](C)O 0.5%
Cc1cc(NC(=O)/C=C/C(=O)N(CC(=O)NC2CCCC2)c2ccc(F)cc2)no1 5.36%
CCOc1cc(CN2CCCC(CO)(Cc3ccc(F)cc3F)C2)ccc1OC (centres undefined) -5.38%
COc1ccccc1NC(=O)c1ccc(N2CC3CC(C2)c2cccc(=O)n2C3)c(NC(=O)c2cccnc2)c1 (centres undefined) 3.35%
CN1C(=O)c2ccc(NC(=O)c3c(F)c(F)c(F)c(F)c3F)cc2C1=O 5.38%
CN1CCC(=O)N([C@H](CO)Cc2ccccc2)CC1 -5.13%
Cc1ccc(OCCC(=O)OCC(=O)N2c3ccccc3NC(=O)C2(C)C)cc1 -2.36%
COC(=O)[C@@]1(Cc2ccc(F)cc2)[C@H]2c3cc(C(=O)N4CCCC4)n(C[C@H](O)CO)c3C[C@H]2CN1C(=O)c1ccccc1 3.75%
CCOC(=O)c1sc(NC(=O)CSc2n[nH]c(CC)n2)nc1C -3.89%
COC(=O)CSc1nnc(-c2cccnc2)o1 1.04%
O=C1CCC(C(=O)Nc2ccc(OC(F)F)cc2)N1 (centres undefined) 2.5%
CC(=O)C1=C(O)C(=O)N(c2ccc(S(N)(=O)=O)cc2)C1c1ccccc1F (centres undefined) 3.54%
CN1CCN(C(=O)/C(=C\c2cccs2)NC(=O)c2cccs2)CC1 -0.61%
CC1(C)CCSC(/C=C/c2ccccc2)=N1 -2.29%
O=C(NCc1ccco1)c1cnn2c(C(F)(F)F)cc(-c3ccco3)nc12 0.02%
CC(=O)N1c2ccc(S(=O)(=O)N3CCC(C(=O)NCc4ccc(F)cc4)CC3)cc2CC1C (centres undefined) 5.7%
COc1ccccc1CNC(=O)Cn1c(=O)oc2cc(Cl)ccc21 -2.35%
O=C(Nc1ccc2sc3ccccc3c(=O)c2c1)c1ccccc1Cl -3.04%
CC(C)CNC(=S)NNC(=O)c1ccccc1OC(F)F 1.02%
O=C(O)CN(Cc1ccco1)S(=O)(=O)c1ccc(F)cc1 -0.4%
O=C(Nc1ccc(Cl)cc1)c1csc([C@H]2C[C@H](O)[C@@H](CO)O2)n1 4.98%
O=C(Oc1ccc2c(c1)CCC2)N1CCOCC1 -4.84%
Cc1nn(C)cc1S(=O)(=O)N1CCN(c2ccc(F)cc2)CC1 -4.86%
CCCC(=O)N1c2ccc(-c3csc(N)n3)cc2CC1C (centres undefined) 1.22%
O=S1(=O)CC(N2CCN(Cc3ccccc3F)CC2)CN1Cc1cn(Cc2ccccc2)nn1 (centres undefined) 0.73%
Cc1cc(C(=O)OC(C)C(=O)NC2CCCCC2C)c(C)o1 (centres undefined) 5.88%
CC1(Cc2ccccc2C#N)C(=O)Nc2ccc(-c3ccc4[nH]ccc4c3)cc21 (centres undefined) -1.29%
COc1ccc(C(=O)OCC(=O)NC(=O)CCSc2ccccc2)cc1 1.32%
CC(C(=O)N(C)CC(=O)Nc1ccccc1C(F)(F)F)N1C(=O)c2ccccc2C1=O (centres undefined) -1.36%
O=C(c1ccco1)N1CCN(C(=O)c2ccc(COc3ccc(F)cc3)o2)CC1 2.33%

activation, active:
CC(=O)N1c2ccc(S(=O)(=O)N3CCC(C(=O)NC4CCCCC4C)CC3)cc2CC1C (centres undefined) 15.7%
COc1ccc2c(Cl)c(-c3nnco3)sc2c1 15.6%
Fc1ccc2[nH]c3c(N4CCSCC4)ncnc3c2c1 16.4%
Cc1noc(C)c1S(=O)(=O)N(CC(=O)Nc1ccc2c(c1)OCCO2)c1ccc(C(C)C)cc1 18.8%
Cc1ccc2c(c1)NCC(C(=O)NC1CCC(C)CC1)O2 (centres undefined) 16.6%
CCCCn1c(N)c(N(CC(C)C)C(=O)CSc2ccc([N+](=O)[O-])cc2)c(=O)[nH]c1=O 20.3%
CC(=O)c1ccc(OCC(=O)N(C)C2CCS(=O)(=O)C2)cc1 (centres undefined) 18.4%
Cc1cccc(CN2CCN(C3CN(Cc4ccccc4)S(=O)(=O)C3)CC2)c1 (centres undefined) 20.9%
COC(=O)Cn1nc(-c2ccccc2)c2cc(Cl)ccc21 18.3%
O=C(CNCc1cccs1)Nc1cc(S(=O)(=O)N2CCCC2)ccc1Cl 17.4%
